# Laboratory results reported in ChEMBL document CHEMBL1961873, “Compounds: GSK PKIS; Assays: Nanosyn kinase panel” (2012).
# What was measured:
# [1] = target: Protein kinase C gamma type (Homo sapiens) (UniProt P05129); conditions: at 1 µM;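 also: each value is an averaged percent inhibition of the enzyme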
# [2] = target: T1, Protein kinase C iota type (Homo sapiens) (UniProt P41743); conditions: at 0.1 µM
# T1 sequence (whole entry): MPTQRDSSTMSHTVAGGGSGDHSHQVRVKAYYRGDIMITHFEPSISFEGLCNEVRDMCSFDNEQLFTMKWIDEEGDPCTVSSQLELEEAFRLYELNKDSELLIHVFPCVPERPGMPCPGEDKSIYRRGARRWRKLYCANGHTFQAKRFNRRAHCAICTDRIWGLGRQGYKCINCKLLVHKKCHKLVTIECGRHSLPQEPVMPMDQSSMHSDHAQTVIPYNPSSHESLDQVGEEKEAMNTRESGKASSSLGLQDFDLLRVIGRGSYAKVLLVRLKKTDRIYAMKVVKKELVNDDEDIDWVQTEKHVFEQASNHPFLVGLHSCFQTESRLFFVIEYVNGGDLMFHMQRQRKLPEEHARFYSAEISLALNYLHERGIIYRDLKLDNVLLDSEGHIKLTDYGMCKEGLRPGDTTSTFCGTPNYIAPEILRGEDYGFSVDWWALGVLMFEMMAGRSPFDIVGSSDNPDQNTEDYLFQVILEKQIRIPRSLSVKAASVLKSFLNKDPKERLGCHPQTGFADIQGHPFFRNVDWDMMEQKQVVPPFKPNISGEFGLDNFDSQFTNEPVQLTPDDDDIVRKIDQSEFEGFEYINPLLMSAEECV
# [3] = target: T1, Protein kinase C iota type (Homo sapiens); conditions: at 1 µM
# [4] = target: Protein kinase C theta type (Homo sapiens) (UniProt Q04759); conditions: at 0.1 µM
# Chain of Protein kinase C theta type (Homo sapiens) (Q04759 whole entry, looked up): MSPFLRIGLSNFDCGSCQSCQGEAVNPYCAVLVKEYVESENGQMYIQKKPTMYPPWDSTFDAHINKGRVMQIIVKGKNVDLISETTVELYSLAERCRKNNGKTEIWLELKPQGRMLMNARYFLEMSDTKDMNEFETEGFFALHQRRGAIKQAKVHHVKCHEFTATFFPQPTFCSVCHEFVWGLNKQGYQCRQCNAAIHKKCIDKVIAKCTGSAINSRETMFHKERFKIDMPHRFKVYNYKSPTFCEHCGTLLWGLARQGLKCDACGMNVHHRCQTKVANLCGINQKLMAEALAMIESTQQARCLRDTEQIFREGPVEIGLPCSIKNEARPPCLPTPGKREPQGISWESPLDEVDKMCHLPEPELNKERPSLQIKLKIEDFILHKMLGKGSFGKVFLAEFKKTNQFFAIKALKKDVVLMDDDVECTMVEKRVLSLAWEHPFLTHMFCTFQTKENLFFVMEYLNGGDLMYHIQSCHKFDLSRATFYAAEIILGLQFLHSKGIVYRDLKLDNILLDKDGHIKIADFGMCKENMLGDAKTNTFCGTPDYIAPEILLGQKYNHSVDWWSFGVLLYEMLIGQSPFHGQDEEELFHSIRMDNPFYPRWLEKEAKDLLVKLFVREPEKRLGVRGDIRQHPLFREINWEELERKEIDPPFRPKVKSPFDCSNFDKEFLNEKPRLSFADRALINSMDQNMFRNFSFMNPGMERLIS
# [5] = target: Protein kinase C theta type (Homo sapiens) (UniProt Q04759); conditions: at 1 µM
# [6] = target: Protein kinase C beta type (Homo sapiens) (UniProt P05771); conditions: at 0.1 µM
# Chain of Protein kinase C beta type (Homo sapiens) (P05771 2-671 limits assumed): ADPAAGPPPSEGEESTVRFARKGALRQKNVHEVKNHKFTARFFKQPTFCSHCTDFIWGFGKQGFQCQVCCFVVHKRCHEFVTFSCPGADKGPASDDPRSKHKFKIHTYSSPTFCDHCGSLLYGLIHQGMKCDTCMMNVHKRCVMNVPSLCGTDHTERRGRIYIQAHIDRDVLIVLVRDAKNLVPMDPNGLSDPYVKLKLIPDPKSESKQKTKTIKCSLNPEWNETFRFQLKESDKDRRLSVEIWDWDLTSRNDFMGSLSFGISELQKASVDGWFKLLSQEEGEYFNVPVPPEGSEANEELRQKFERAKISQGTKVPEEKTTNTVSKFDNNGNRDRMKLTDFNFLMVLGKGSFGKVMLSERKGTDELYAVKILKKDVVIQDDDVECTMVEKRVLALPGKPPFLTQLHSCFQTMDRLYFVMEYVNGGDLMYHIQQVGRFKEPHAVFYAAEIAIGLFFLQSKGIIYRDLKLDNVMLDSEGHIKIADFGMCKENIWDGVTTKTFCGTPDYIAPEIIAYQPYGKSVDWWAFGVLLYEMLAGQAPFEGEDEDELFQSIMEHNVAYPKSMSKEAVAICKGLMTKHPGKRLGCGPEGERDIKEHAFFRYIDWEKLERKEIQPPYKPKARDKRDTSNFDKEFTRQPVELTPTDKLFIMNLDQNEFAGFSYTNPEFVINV
# [7] = target: Protein kinase C beta type (Homo sapiens) (UniProt P05771); conditions: at 1 µM
# [8] = target: T2, Serine/threonine-protein kinase D1 (Homo sapiens) (UniProt Q15139); conditions: at 0.1 µM
# T2 sequence (whole entry): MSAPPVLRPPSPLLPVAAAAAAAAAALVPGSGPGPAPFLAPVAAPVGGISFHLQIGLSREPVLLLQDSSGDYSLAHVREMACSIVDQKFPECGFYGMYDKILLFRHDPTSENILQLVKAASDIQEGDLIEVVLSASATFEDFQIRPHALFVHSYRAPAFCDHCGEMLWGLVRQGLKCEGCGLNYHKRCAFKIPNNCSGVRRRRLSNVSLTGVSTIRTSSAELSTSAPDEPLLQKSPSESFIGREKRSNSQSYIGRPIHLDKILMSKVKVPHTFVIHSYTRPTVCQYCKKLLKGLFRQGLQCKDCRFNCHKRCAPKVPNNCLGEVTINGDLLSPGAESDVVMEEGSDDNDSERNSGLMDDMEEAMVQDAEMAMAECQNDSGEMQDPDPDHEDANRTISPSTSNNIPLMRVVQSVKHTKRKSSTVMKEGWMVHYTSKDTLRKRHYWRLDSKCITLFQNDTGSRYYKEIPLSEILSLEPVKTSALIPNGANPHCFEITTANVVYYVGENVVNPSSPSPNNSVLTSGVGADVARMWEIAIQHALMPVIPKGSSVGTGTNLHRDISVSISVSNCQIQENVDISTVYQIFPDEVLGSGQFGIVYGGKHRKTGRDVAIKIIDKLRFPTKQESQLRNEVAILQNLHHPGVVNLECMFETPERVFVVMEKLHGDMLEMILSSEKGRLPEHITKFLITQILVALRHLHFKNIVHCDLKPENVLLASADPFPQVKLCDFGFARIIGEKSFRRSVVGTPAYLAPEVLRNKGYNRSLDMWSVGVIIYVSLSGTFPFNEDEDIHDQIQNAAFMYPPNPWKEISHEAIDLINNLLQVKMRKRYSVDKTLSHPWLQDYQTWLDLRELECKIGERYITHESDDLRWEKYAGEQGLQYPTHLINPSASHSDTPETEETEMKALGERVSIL
# [9] = target: T2, Serine/threonine-protein kinase D1 (Homo sapiens); conditions: at 1 µM
# [10] = target: T3, Serine/threonine-protein kinase D2 (Homo sapiens) (UniProt Q9BZL6); conditions: at 0.1 µM
# T3 sequence (whole entry): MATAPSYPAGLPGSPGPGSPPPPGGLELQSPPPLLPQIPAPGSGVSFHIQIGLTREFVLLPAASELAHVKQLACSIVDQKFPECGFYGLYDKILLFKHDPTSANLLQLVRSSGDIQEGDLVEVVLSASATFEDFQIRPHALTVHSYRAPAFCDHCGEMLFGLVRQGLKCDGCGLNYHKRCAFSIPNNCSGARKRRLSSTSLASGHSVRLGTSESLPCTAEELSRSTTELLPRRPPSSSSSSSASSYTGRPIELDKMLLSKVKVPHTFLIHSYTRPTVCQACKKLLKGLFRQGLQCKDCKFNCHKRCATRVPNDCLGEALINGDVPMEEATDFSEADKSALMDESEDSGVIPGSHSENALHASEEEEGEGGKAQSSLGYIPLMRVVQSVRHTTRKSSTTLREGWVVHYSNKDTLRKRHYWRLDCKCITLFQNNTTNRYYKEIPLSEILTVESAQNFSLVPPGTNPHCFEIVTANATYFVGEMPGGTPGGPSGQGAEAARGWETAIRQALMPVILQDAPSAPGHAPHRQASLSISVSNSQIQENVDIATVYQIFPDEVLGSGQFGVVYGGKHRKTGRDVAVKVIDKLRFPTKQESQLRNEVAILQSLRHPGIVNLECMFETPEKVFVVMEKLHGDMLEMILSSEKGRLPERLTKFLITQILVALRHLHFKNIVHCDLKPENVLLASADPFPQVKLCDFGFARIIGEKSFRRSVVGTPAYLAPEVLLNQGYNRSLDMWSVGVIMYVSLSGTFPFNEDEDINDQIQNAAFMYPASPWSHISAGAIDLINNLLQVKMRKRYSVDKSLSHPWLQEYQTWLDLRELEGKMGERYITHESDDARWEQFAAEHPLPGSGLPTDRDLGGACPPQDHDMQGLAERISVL
# [11] = target: T3, Serine/threonine-protein kinase D2 (Homo sapiens); conditions: at 1 µM
# [12] = target: T4, Serine/threonine-protein kinase D3 (Homo sapiens) (UniProt O94806); conditions: at 0.1 µM
# T4 sequence (whole entry): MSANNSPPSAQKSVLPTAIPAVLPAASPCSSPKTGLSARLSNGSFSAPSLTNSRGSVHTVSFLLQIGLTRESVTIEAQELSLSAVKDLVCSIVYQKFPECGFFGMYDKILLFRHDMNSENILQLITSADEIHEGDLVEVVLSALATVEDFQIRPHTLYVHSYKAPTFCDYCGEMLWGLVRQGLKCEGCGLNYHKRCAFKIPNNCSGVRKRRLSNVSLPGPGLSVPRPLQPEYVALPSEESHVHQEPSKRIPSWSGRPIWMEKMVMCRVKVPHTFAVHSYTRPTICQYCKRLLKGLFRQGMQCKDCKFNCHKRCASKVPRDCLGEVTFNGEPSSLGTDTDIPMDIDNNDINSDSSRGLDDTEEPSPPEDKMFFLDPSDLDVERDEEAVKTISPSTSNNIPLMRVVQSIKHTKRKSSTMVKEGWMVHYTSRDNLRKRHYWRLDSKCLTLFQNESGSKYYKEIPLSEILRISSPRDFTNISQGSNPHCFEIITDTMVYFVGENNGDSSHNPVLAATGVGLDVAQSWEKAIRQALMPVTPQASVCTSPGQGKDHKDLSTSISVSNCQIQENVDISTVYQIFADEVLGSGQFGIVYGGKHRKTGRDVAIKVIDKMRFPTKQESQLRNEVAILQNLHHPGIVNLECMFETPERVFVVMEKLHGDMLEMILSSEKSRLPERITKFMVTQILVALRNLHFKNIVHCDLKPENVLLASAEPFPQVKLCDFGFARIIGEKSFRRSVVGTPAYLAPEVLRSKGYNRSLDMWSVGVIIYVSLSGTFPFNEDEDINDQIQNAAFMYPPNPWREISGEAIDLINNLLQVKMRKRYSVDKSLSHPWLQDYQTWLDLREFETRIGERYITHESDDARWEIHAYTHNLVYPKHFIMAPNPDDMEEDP
# [13] = target: T4, Serine/threonine-protein kinase D3 (Homo sapiens); conditions: at 1 µM
# [14] = target: T5, cGMP-dependent protein kinase 1 (Homo sapiens) (UniProt Q13976); conditions: at 0.1 µM
# T5 sequence (whole entry): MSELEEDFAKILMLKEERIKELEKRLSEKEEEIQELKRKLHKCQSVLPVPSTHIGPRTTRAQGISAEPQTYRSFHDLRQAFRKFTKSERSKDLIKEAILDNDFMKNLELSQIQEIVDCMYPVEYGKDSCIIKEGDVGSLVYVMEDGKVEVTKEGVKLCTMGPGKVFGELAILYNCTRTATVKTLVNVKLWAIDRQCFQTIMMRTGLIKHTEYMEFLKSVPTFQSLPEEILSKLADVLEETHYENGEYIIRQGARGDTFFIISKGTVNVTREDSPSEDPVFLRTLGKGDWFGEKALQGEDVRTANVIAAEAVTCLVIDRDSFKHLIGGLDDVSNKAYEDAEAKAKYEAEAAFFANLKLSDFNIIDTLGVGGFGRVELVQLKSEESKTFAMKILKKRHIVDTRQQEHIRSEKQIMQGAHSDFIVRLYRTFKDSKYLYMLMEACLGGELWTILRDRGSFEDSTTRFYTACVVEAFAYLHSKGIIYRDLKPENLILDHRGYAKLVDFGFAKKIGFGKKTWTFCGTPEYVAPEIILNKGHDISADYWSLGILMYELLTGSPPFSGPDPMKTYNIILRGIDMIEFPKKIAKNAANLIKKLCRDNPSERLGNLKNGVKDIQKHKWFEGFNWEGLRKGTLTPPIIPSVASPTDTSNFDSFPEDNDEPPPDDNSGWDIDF
# [15] = target: T5, cGMP-dependent protein kinase 1 (Homo sapiens); conditions: at 1 µM
# [16] = target: T6, cGMP-dependent protein kinase 2 (Homo sapiens) (UniProt Q13237); conditions: at 0.1 µM
# T6 sequence (whole entry): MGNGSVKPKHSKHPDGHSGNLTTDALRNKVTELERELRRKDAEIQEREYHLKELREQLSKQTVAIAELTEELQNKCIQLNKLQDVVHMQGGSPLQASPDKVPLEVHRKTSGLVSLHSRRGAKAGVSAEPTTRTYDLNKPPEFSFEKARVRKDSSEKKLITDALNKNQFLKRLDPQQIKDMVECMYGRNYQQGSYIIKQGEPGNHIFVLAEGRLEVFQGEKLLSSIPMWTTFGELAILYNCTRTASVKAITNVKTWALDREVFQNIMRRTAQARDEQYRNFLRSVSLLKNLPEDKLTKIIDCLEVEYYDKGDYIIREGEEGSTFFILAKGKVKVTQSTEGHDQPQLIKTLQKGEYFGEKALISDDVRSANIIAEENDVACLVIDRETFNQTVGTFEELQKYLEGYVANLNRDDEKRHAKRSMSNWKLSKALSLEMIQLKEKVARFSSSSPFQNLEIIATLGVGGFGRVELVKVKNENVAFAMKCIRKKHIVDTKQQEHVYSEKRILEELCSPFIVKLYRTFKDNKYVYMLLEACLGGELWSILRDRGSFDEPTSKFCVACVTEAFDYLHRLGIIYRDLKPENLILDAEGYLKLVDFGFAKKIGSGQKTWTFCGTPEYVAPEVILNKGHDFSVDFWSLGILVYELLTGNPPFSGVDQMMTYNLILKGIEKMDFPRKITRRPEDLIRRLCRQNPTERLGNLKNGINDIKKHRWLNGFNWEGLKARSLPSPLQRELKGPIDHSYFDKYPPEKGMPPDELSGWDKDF
# [17] = target: T6, cGMP-dependent protein kinase 2 (Homo sapiens); conditions: at 1 µM
# [18] = target: T7, cAMP-dependent protein kinase catalytic subunit PRKX (Homo sapiens) (UniProt P51817); conditions: at 0.1 µM
# T7 sequence (whole entry): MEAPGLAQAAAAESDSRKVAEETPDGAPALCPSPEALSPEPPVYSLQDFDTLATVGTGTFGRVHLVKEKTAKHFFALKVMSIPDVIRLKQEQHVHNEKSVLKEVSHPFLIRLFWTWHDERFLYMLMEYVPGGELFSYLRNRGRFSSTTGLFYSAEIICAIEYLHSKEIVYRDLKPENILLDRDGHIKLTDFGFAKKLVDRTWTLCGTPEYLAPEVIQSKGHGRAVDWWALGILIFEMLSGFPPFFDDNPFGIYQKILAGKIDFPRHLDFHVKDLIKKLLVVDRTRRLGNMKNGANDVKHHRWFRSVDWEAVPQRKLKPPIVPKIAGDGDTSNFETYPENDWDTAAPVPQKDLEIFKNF
# [19] = target: T7, cAMP-dependent protein kinase catalytic subunit PRKX (Homo sapiens); conditions: at 1 µM
# [20] = target: Rho-associated protein kinase 1 (Homo sapiens) (UniProt Q13464); conditions: at 0.1 µM;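 also: values are mean percent inhibition of ROCK1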
# Chain of Rho-associated protein kinase 1 (Homo sapiens) (Q13464 2-1354 limits assumed): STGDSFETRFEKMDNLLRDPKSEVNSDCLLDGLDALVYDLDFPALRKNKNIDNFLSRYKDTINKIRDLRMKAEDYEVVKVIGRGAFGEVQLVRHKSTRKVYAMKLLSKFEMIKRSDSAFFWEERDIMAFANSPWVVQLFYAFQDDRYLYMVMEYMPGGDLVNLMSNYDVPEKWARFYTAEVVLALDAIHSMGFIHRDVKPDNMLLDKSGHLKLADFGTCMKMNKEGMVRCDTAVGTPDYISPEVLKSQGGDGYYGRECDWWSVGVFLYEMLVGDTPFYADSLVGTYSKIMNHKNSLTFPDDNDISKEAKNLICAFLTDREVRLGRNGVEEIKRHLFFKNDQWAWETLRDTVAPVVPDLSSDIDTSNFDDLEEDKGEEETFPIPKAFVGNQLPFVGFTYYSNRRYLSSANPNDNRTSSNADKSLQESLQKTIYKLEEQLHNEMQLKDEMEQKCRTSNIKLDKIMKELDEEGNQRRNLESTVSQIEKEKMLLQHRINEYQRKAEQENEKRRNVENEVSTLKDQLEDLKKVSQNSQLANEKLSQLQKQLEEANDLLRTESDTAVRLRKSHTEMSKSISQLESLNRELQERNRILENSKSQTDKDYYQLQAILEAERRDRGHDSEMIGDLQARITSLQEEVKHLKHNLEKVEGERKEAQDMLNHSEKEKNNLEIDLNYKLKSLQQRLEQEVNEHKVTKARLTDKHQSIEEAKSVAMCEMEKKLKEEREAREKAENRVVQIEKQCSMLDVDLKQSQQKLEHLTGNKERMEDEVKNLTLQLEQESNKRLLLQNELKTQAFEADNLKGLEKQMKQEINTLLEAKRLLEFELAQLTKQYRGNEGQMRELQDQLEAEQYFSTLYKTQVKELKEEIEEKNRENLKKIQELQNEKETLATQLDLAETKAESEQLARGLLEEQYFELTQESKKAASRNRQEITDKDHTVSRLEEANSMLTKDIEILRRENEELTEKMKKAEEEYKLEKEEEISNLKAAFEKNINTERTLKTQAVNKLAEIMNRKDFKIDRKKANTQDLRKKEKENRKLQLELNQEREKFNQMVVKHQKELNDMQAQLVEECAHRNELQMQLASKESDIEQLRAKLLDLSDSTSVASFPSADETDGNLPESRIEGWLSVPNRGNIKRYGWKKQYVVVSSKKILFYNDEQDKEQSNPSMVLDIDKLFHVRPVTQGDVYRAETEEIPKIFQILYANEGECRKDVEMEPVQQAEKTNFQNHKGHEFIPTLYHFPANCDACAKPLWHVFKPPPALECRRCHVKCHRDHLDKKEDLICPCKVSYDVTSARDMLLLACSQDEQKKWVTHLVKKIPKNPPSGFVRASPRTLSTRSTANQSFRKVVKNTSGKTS
Structure (SMILES),inhibition [1] [%],inhibition [2] [%],inhibition [3] [%],inhibition [4] [%],inhibition [5] [%],inhibition [6] [%],inhibition [7] [%],inhibition [8] [%],inhibition [9] [%],inhibition [10] [%],inhibition [11] [%],inhibition [12] [%],inhibition [13] [%],inhibition [14] [%],inhibition [15] [%],inhibition [16] [%],inhibition [17] [%],inhibition [18] [%],inhibition [19] [%],inhibition [20] [%]
Cc1ccc(C(=O)NC(C)C)cc1-c1ccc(C(=O)NCC2CC2)cc1,-2.88,-0.44,-0.8,-1.25,-1.29,-0.65,-0.9,-3.39,-3.57,-1.97,-0.88,-3.09,-2.84,-3.24,-2.98,-1.45,-0.98,-1.5,-1.51,-1.38
Cc1ccc(NC(=O)c2ccoc2)cc1-c1ccc(C(=O)NCC2CC2)cc1,-0.41,1.53,-0.02,0.79,0.76,-0.21,0.92,3.2,2.32,2.39,3.55,2.92,2.95,0.89,1.09,1.21,1.02,1.5,0.55,0
NCc1ccc(-n2c(-c3nonc3N)nc3cnccc32)cc1,42.1,4.36,27.5,17.2,59.4,7.63,37.7,8.16,41,8.58,41.3,8.56,40,6.05,26.6,16,60.2,5.92,29.4,80.6
Clc1ccc(CNc2nccc(-c3cnn4ncccc34)n2)cc1,4.31,-0.38,-1.34,1.01,1.73,0.21,0.83,1.24,4.11,1.12,5.34,0.83,3.93,2.07,6.09,-0.17,3.68,0.56,1.41,0.21
